# The campaign covered roughly 1,300 compounds. About 460 (35%) were called active. Not shown: some 39% with an inconclusive outcome. This is one part of the list. Unmarked numbers belong to inactive results. The call rests on the fitted dose curve; in most records, active means well fitted inhibition curve with a large enough effect; inconclusive means small, poorly fitted or top-dose-only effect; inactive means flat fitted curve, though single readings scatter.
# Target: Protein phosphatase EYA2 (Homo sapiens) (UniProt O00167)
# Sequence (O00167 whole entry, looked up): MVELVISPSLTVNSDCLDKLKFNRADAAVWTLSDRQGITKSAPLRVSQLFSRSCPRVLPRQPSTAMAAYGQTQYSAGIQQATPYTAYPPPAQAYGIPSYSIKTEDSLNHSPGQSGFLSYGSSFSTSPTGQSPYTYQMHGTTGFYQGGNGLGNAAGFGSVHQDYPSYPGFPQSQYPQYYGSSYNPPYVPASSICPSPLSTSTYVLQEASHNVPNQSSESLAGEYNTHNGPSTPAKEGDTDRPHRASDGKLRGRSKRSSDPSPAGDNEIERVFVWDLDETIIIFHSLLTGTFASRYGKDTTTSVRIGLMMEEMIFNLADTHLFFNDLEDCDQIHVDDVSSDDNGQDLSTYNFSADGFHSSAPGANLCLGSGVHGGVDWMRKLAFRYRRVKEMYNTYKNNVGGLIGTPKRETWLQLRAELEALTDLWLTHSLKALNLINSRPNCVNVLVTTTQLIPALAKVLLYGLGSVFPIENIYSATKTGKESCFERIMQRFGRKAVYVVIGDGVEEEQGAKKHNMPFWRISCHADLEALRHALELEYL
# Experiment: qHTS for Inhibitors of the Phosphatase Activity of Eya2: Confirmatory Assay for Cherry-picked Compounds; further: nearly all actives have a fitted effect of over 65% in size;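 on activity change, negative = inhibition: 0% = DMSO wells and -100% = EGTA control giving full inhibition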
# Conditions: purified EYA2 phosphatase activity, qHTS confirmation; series mostly up to 46.1 µM; activity change, negative = inhibition: at the top concentration
# How it was run: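 Eya2 (0.2 uM working solution) preincubated 10 min at room temperature with compound in pH 7.5 HEPES buffer with MgCl2, BSA, DTT. OMFP added (50 uM working solution), 10 min more; fluorescence 485/525 nm, normalized to EGTA and DMSO.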
# Potency means the concentration at half of the fitted maximal effect.
Structure (SMILES),Potency,"activity change, negative = inhibition [%]"
O=C(COC(=O)c1cc(-c2cccnc2)nc2ccccc12)Nc1ccc(F)cc1F,–,-21.4
CCn1c(SCC(=O)N2CCN(c3ccccc3)CC2)nc2c(c1=O)SC(C)C2 (stereo unspecified),–,-26.4
CCOc1ccccc1C(=O)OCC(=O)Nc1nnc(-c2ccccc2)o1,19 µM (active),–
O=C1/C(=C\c2cccc([N+](=O)[O-])c2O)SC(=S)N1Cc1ccccc1,6.75 µM (active),–
Cn1c(=O)c2cc(S(=O)(=O)Nc3cccc(F)c3)ccc2n(C)c1=O,–,-21.5
CC1Cc2ccccc2N1C(=O)C1CCCN1S(=O)(=O)c1ccc(Cl)cc1 (stereo unspecified),–,1.17
COCCNC(=O)CCC(=O)NNc1nc2ccccc2c2nc(-c3ccccc3)nn12,–,-27
O=C1C(NS(=O)(=O)c2ccc(Br)cc2)=C(N2CCCCC2)C(=O)c2ccccc21,8.49 µM (active),–
COc1ccc(CC(CC(=O)O)C(=O)Nc2ccc(Cl)c(Cl)c2)cc1 (stereo unspecified),–,6.93
CCOc1cc(C(=O)NC(C)CCc2ccccc2)cc(OCC)c1OCC (stereo unspecified),–,13.9
O=C(O)CCc1c2ccc(=O)c(O)c-2oc2c(O)c(O)ccc12,1.69 µM (active),–
COc1ccc(-c2ccc(SCc3cccnc3)nn2)cc1OC,16.9 µM (active),–
O=C1/C(=C/c2ccco2)SC(=S)N1c1cccnc1,12 µM (active),–
CN(C)c1ccc(/C=C2\C(=O)/C(=C/c3ccc(N(C)C)cc3)c3ccccc32)cc1,4.26 µM (active),–
O=C(O)c1c(Br)c(Br)c(Br)c(Br)c1C1c2ccc(O)cc2Oc2cc(O)ccc21,1.35 µM (active),–
CCC(C)Nc1ccc(NC(C)CC)cc1 (stereo unspecified),0.0953 µM (active),–
CC1CS(=O)(=O)CCN1N=Cc1ccc([N+](=O)[O-])o1 (stereo unspecified),–,-2.82
CN(C)S(=O)(=O)c1cccc(NC(=O)COc2ccccc2C(=O)Nc2ccccc2)c1,13.5 µM (active),–
COc1ccc(Nc2cc3n(c(=O)n2)CCc2cc(OC)c(OC)cc2-3)c(C)c1,15.1 µM (active),–
Cn1nc([N+](=O)[O-])nc1Sc1cccc2cccnc12,1.9 µM (active),–
CCc1c(C)nc(Nc2nc(C)c3ccc(OC)cc3n2)[nH]c1=O,3.79 µM (active),–
Cc1c(CC(=O)NCC(=O)O)c(=O)oc2cc3occ(-c4ccccc4)c3cc12,16.9 µM (active),–
O=C(Nc1nc(-c2ccco2)c(-c2ccco2)s1)C1CC(=O)N(c2ccc3c(c2)OCCO3)C1 (stereo unspecified),19 µM (active),–

Structure (SMILES),Potency,"activity change, negative = inhibition [%]"
Cc1ccc(Nc2nc(-c3cccnc3)nc3ccccc23)cc1,–,-29.8
NC(=O)[C@@H]1CC2(CC(c3cccc(NC(=O)COc4ccc(Cl)cc4)c3)=NO2)CN1C(=O)COc1ccc(Cl)cc1 (stereo partly specified),–,-21.3
Cc1ccc(/C=C/C(=O)Nc2ccc(N(C)C)cc2)o1,19 µM (active),–
CCc1ccc2oc(-c3ccc(OC)cc3)cc(=Nc3c(C)n(C)n(-c4ccccc4)c3=O)c2c1,16.9 µM (active),–
COc1ccc(NC(=O)c2[nH]c(C)c(C(C)=O)c2C)cc1Cl,–,-25.3
CC1CCCN(c2ccc3nc4ccccc4c(=O)n3n2)C1 (stereo unspecified),13.5 µM (active),–
COc1ccc2c(c1)-c1c(ssc1=S)C(C)(C)N2S(=O)(=O)c1ccc(C)cc1,16.9 µM (active),–
COc1ccc(NC(=O)/C(C#N)=C/c2ccc(-c3ccc(Cl)c(C(=O)O)c3)o2)cc1,19 µM (active),–
Cc1ccc(NC(=S)N2CCc3[nH]c4ccccc4c3C2)cc1,–,-30
O=S(=O)(NCCSCc1ccc(Cl)c(Cl)c1)c1ccc2c(c1)OCCO2,–,-18.2
Cc1c(CC(=O)NCCCC(=O)O)c(=O)oc2cc3occ(-c4ccccc4)c3cc12,19 µM (active),–
COc1ccc(C(=O)OCC(=O)Nc2ccc(N3CCOCC3)cc2)cc1,–,-5.25
COc1cc2c(cc1OC)-c1cc(Nc3ccc(C)cc3)nc(=O)n1CC2,5.36 µM (active),–
O=C(CSc1ccc2c(c1)OCCO2)Nc1ccc2c(c1)OCO2,–,-15.6
COc1ccc(-c2c(N)cnc(C(=O)O)c2C)c(OCc2ccccc2)c1OC,19 µM (active),–
CN(C)C(C)(C)C#CC(O)(c1ccccc1)c1ccccc1,–,-3.24
CC(C)CCNC(=O)c1onc(CSc2ccncc2)c1C(=O)NCCC(C)C,–,-9.87
O=c1oc(-c2ccco2)nc2ccccc12,19 µM (active),–
NNC(=O)c1nc[nH]c1C(=O)Nc1ccccn1,8.49 µM (active),–
COc1cc(OC)c(OC)cc1/C=C/c1nccc2ccccc12,7.57 µM (active),–
O=C(Nc1ccc(F)cc1)c1ccc2[nH]c(=O)c(=O)[nH]c2c1,4.78 µM (active),–
CNc1ccc(C=C2C=Cc3ccccc32)cc1,15.1 µM (active),–
CCC(=O)N1c2ccc(S(=O)(=O)N3CCN(c4ccc([N+](=O)[O-])cc4)CC3)cc2CC1C (stereo unspecified),–,-21.1

Structure (SMILES),Potency,"activity change, negative = inhibition [%]"
Nc1nc2cc3ccccc3cc2[nH]c1=O,–,-10.3
C/C(=C1/C=Nc2ccccc21)c1ccc(N(C)C)cc1,19 µM (active),–
COc1cc(NC(=O)CN2C(=O)CSc3ccc(S(=O)(=O)N4CCCC4)cc32)cc(OC)c1,5.36 µM (active),–
COCCN(Cc1cc2cc3c(cc2nc1Cl)OCO3)C(=O)Nc1ccc(OC)cc1,–,-8.91
COc1ccc2ccccc2c1C=NN1CCCCC1,16.9 µM (active),–
O=C(O)c1ccccc1NC(c1ccccc1)c1ccc2cccnc2c1O (stereo unspecified),3.38 µM (active),–
O=C(Nc1ccc2nc(-c3ccco3)c(-c3ccco3)nc2c1)N1CCCC1,7.57 µM (active),–
COc1ccc(N(CC(=O)N2CCCCC2)S(=O)(=O)c2c(C)nn(C)c2C)cc1,–,-2.46
COc1cccc2c1C(=O)/C(=C/c1ccc(N(C)C)cc1)C2,4.26 µM (active),–
CCc1cnc2ccccc2c1/C=C/c1ccc(N(C)C)cc1,7.57 µM (active),–
Cc1ccccc1NC(=O)C1CCN(C(=O)N2CCOc3ccccc32)CC1,–,-3.15
COc1ccc(C(=O)CC(=O)Nc2ccc([N+](=O)[O-])cc2)cc1,–,-14.9
Cc1ccc(CNC(=O)c2ccc(-n3cccc3)cc2)cc1,–,-19.7
Cc1cccc(C)c1OCc1cc(C(=O)N2CCN(c3ccccc3)CC2C)no1 (stereo unspecified),–,-11.7
O=C(Nc1nc2c(F)cc(F)cc2s1)c1ccc([N+](=O)[O-])o1,–,-27.1
C=C(C)COc1ccc(-c2nc(N)nc(C)c2-c2ccc(OC)cc2)c(O)c1,7.57 µM (active),–
COc1cc2c(cc1OC)C(c1ccc([N+](=O)[O-])cc1)NCC2 (stereo unspecified),–,-11.5
O=C(Nc1ccc(-c2nc3cccnc3s2)cc1)C1CCCO1 (stereo unspecified),–,-24.1
Cc1ccc(NC(=O)c2[nH]cnc2C(=O)NN)cc1,15.1 µM (active),–
Cc1cc(C(=O)O)ccc1-n1c(C)cc(C=C2C(=O)c3ccccc3C2=O)c1C,–,-8.67
CC1=CC(=O)Nc2ncccc2O1,19 µM (active),–
CCSc1nnc(-c2ccc(S(=O)(=O)N3CCOCC3)cc2)n1C,–,2.37
CCCCC(Sc1ccc2nnc(-c3ccccn3)n2n1)C(=O)O (stereo unspecified),16.9 µM (active),–

Structure (SMILES),Potency,"activity change, negative = inhibition [%]"
O=C(CCN1C(=O)/C(=C\C=C\c2ccccc2)SC1=S)Nc1ccc(C(=O)O)cc1,–,-25.3
Oc1[nH]c2ccccc2c1N=Nc1nc2ccccc2s1,–,-30
O=C(Nc1nc(-c2ccccn2)cs1)c1cccc(S(=O)(=O)N2CCOCC2)c1,1.51 µM (active),–
CCOc1ccc(NC(=O)C2CC(=O)N(CCc3ccc(OC)c(OC)c3)C2)cc1OCC (stereo unspecified),12 µM (active),–
Oc1c(C(Nc2nc3ccccc3s2)c2ccco2)ccc2cccnc12 (stereo unspecified),9.53 µM (active),–
CCc1cc2c(=O)[nH]c(-c3ccccn3)nc2s1,1.69 µM (active),–
O=C(O)c1ccccc1-c1ccccc1C(=O)Nc1ccc2c(c1)[nH]c(=O)c1ccccc12,7.57 µM (active),–
CC(=O)Nc1cc(=O)c2cccnc2[nH]1,15.1 µM (active),–
CNc1ccc(C=C2c3ccccc3-c3ccccc32)cc1,12 µM (active),–
Cc1cccc(C#Cc2ccccc2)n1,–,10.3
CN(C)c1ccc(Sc2ccc3nc(N)nc(N)c3c2)cc1,6.75 µM (active),–
CN(C)c1ccc(/C=C2\c3ccccc3-c3ccc(N(C)C)cc32)cc1,5.36 µM (active),–
Cc1sc(NC(=O)C2=COCCO2)c(C(N)=O)c1C,7.57 µM (active),–
CC1CCN(C2=C(NS(=O)(=O)c3ccc(Br)cc3)C(=O)c3ccccc3C2=O)CC1,3.79 µM (active),–
CN(C)c1ccc(C=C2C=Cc3ccccc32)cc1,3.79 µM (active),–
N=C1/C(=C/c2ccc(-c3cccc(C(=O)O)c3)o2)C(=O)N=C2SC=C(c3ccccc3)N12,–,-20.3
CCOC(=O)c1ncccc1NC(=O)CC(=O)Nc1cccnc1C(=O)OCC,3.79 µM (active),–
O=C(COC(=O)c1cc(=O)[nH]c2ccccc12)Nc1cccc(S(=O)(=O)N2CCOCC2)c1,–,-29.9
Cc1nc(C)c(-c2csc(Nc3ccc(O)c(C(=O)O)c3)n2)s1,19 µM (active),–
COc1cc(N(C)C)ccc1/C=C1\C=Cc2ccccc21,7.57 µM (active),–
CCOC(=O)C(C)N1C(=O)S/C(=C\c2ccc(-c3ccccc3C(=O)O)o2)C1=O (stereo unspecified),19 µM (active),–
O=c1cc2oc3cc(O)c(O)cc3c(-c3ccccc3[N+](=O)[O-])c-2cc1O,16.9 µM (active),–

# From PubChem BioAssay AID720540 (National Center for Advancing Translational Sciences (NCATS), 2013)
